About 2,000 (36%) of roughly 5,500 compounds were called active. Another 18% or so got no clear call; they are omitted. Cut-off read from the data, not from the text of the source: active = normalized growth mostly below about 0.91 (no sharp cut-off); inconclusive = no clear call, values can overlap the other calls; inactive = mostly above about 0.92. The list shows a part of the results.
Experiment: chemical genetic growth profiling, strain panel (AID 1159580);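 note: tested at 20 µM; growth read once vehicle control cultures reached saturation at 30 °C; 1 = growth at the plate median or of vehicle wells; lower values mean less growth of the strain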
Conditions: growth OD

Measured: normalized growth

NS(=O)(=O)c1cc(C2(O)NC(=O)c3ccccc32)ccc1Cl (stereo unspecified)
inactive: S. cerevisiae deletion strains, locus YJR075W, strain HOC1, stronger effect = lower value 1.03 | S. cerevisiae deletion strains, locus YKL009W, strain mrt4, stronger effect = lower value 1.01 | S. cerevisiae deletion strains, locus YKL068W, stronger effect = lower value 1.01 | S. cerevisiae deletion strains, locus YKL085W, strain MDH1 (second series), stronger effect = lower value 1.01 | S. cerevisiae deletion strains, locus YKL085W, strain MDH1, stronger effect = lower value 1.01 | S. cerevisiae deletion strains, locus YKL160W, strain elf1, stronger effect = lower value 0.991 | S. cerevisiae deletion strains, locus YKL190W, strain CNB1, stronger effect = lower value 1.01 | S. cerevisiae deletion strains, locus YKR001C, strain vps1, stronger effect = lower value 1.02 | S. cerevisiae deletion strains, locus YKR026C, strain gcn3, stronger effect = lower value 0.978 | S. cerevisiae deletion strains, locus YKR091W, strain srl3, stronger effect = lower value 0.987 | S. cerevisiae deletion strains, locus YLL001W, strain dnm1, stronger effect = lower value 0.972 | S. cerevisiae deletion strains, locus YLL026W, stronger effect = lower value 0.988 | S. cerevisiae deletion strains, locus YLL041C, strain sdh2, stronger effect = lower value 0.981 | S. cerevisiae deletion strains, locus YLR027C, strain aat2, stronger effect = lower value 0.994 | S. cerevisiae deletion strains, locus YLR039C, strain RIC1, stronger effect = lower value 1.01 | S. cerevisiae deletion strains, locus YLR058C, strain SHM2, stronger effect = lower value 1.03 | S. cerevisiae deletion strains, locus YLR102C, strain apc9, stronger effect = lower value 1.01 | S. cerevisiae deletion strains, locus YLR113W, strain HOG1, stronger effect = lower value 0.969 | S. cerevisiae deletion strains, locus YLR221C, strain rsa3, stronger effect = lower value 0.981 | S. cerevisiae deletion strains, locus YLR258W, strain gsy2, stronger effect = lower value 0.999 | S. cerevisiae deletion strains, locus YLR262C, strain YPT6 (second series), stronger effect = lower value 1.01 | S. cerevisiae deletion strains, locus YLR262C, strain YPT6, stronger effect = lower value 1.04 | S. cerevisiae deletion strains, locus YLR268W, strain sec22, stronger effect = lower value 1.03 | S. cerevisiae deletion strains, locus YLR320W, strain mms22, stronger effect = lower value 0.976 | S. cerevisiae deletion strains, locus YLR330W, strain CHS5, stronger effect = lower value 1.02 | S. cerevisiae deletion strains, locus YLR342W, strain FKS1 (second series), stronger effect = lower value 1.01 | S. cerevisiae deletion strains, locus YLR342W, strain FKS1, stronger effect = lower value 0.987 | S. cerevisiae deletion strains, locus YLR357W, strain rsc2, stronger effect = lower value 1 | S. cerevisiae deletion strains, locus YLR370C, strain arc18, stronger effect = lower value 0.986 | S. cerevisiae deletion strains, locus YLR371W, strain rom2, stronger effect = lower value 1.02 | S. cerevisiae deletion strains, locus YLR384C, strain iki3, stronger effect = lower value 0.987 | S. cerevisiae deletion strains, locus YLR418C, strain cdc73, stronger effect = lower value 1.03 | S. cerevisiae deletion strains, locus YML016C, strain PPZ1, stronger effect = lower value 1.01 | S. cerevisiae deletion strains, locus YML032C, strain rad52, stronger effect = lower value 1.02 | S. cerevisiae deletion strains, locus YML120C, strain ndi1, stronger effect = lower value 0.983 | S. cerevisiae deletion strains, locus YML124C, strain tub3, stronger effect = lower value 1.02 | S. cerevisiae deletion strains, locus YMR058W, strain fet3, stronger effect = lower value 1.01 | S. cerevisiae deletion strains, locus YMR078C, strain ctf18, stronger effect = lower value 1.02 | S. cerevisiae deletion strains, locus YMR125W, strain sto1, stronger effect = lower value 1.01 | S. cerevisiae deletion strains, locus YMR129W, stronger effect = lower value 0.985 | S. cerevisiae deletion strains, locus YMR205C, strain PFK2, stronger effect = lower value 0.99 | S. cerevisiae deletion strains, locus YMR223W, strain ubp8, stronger effect = lower value 1.02 | S. cerevisiae deletion strains, locus YMR231W, strain pep5, stronger effect = lower value 0.994 | S. cerevisiae deletion strains, locus YMR263W, strain SAP30, stronger effect = lower value 1.01 | S. cerevisiae deletion strains, locus YMR307W, strain GAS1, stronger effect = lower value 0.984 | S. cerevisiae deletion strains, locus YNL067W, strain RPL9B, stronger effect = lower value 1.02 | S. cerevisiae deletion strains, locus YNL071W, strain lat1, stronger effect = lower value 0.989 | S. cerevisiae deletion strains, locus YNL153C, strain GIM3, stronger effect = lower value 1.02 | S. cerevisiae deletion strains, locus YNL183C, strain NPR1, stronger effect = lower value 0.948 | S. cerevisiae deletion strains, locus YNL209W, strain ssb2, stronger effect = lower value 0.997 | S. cerevisiae deletion strains, locus YNL233W, strain BNI4, stronger effect = lower value 1.02 | S. cerevisiae deletion strains, locus YNL248C, strain rpa49, stronger effect = lower value 1.02 | S. cerevisiae deletion strains, locus YNL250W, strain rad50, stronger effect = lower value 0.992 | S. cerevisiae deletion strains, locus YNL271C, strain bni1, stronger effect = lower value 1.02 | S. cerevisiae deletion strains, locus YNL298W, strain CLA4, stronger effect = lower value 1.03 | S. cerevisiae deletion strains, locus YNL307C, strain MCK1, stronger effect = lower value 1.02 | S. cerevisiae deletion strains, locus YNL322C, strain KRE1 (second series), stronger effect = lower value 0.983 | S. cerevisiae deletion strains, locus YNL322C, strain KRE1, stronger effect = lower value 1 | S. cerevisiae deletion strains, locus YNR049C, strain mso1, stronger effect = lower value 0.997 | S. cerevisiae deletion strains, locus YNR052C, strain pop2, stronger effect = lower value 1.01 | S. cerevisiae deletion strains, locus YOL006C, strain TOP1, stronger effect = lower value 1.1 | S. cerevisiae deletion strains, locus YOL012C, strain htz1 1.12 | S. cerevisiae deletion strains, locus YOL147C, strain pex11, stronger effect = lower value 1.01 | S. cerevisiae deletion strains, locus YOR001W, strain rrp6, stronger effect = lower value 0.987 | S. cerevisiae deletion strains, locus YOR061W, strain CKA2, stronger effect = lower value 1.01 | S. cerevisiae deletion strains, locus YOR069W, strain VPS5, stronger effect = lower value 1.01 | S. cerevisiae deletion strains, locus YOR070C, strain gyp1, stronger effect = lower value 0.991 | S. cerevisiae deletion strains, locus YOR080W, strain dia2, stronger effect = lower value 0.976 | S. cerevisiae deletion strains, locus YOR083W, strain WHI5, stronger effect = lower value 0.98 | S. cerevisiae deletion strains, locus YOR106W, strain vam3, stronger effect = lower value 1.01 | S. cerevisiae deletion strains, locus YOR136W, strain idh2, stronger effect = lower value 1.03 | S. cerevisiae deletion strains, locus YOR144C, strain elg1, stronger effect = lower value 1.02 | S. cerevisiae deletion strains, locus YOR184W, strain ser1, stronger effect = lower value 1.03 | S. cerevisiae deletion strains, locus YOR231W, strain MKK1, stronger effect = lower value 0.976 | S. cerevisiae deletion strains, locus YOR265W, strain rbl2, stronger effect = lower value 0.993 | S. cerevisiae deletion strains, locus YOR270C, strain vph1, stronger effect = lower value 1.01 | S. cerevisiae deletion strains, locus YOR290C, strain snf2, stronger effect = lower value 0.986 | S. cerevisiae deletion strains, locus YOR316C, strain cot1, stronger effect = lower value 1.02 | S. cerevisiae deletion strains, locus YPL051W, strain arl3, stronger effect = lower value 0.981 | S. cerevisiae deletion strains, locus YPL055C, strain LGE1, stronger effect = lower value 1.02 | S. cerevisiae deletion strains, locus YPL078C, strain atp4, stronger effect = lower value 0.984 | S. cerevisiae deletion strains, locus YPL106C, strain sse1, stronger effect = lower value 0.948 | S. cerevisiae deletion strains, locus YPL240C, strain hsp82, stronger effect = lower value 0.99 | S. cerevisiae deletion strains, locus YPL241C, strain CIN2, stronger effect = lower value 1.01 | S. cerevisiae deletion strains, locus YPL256C, strain CLN2, stronger effect = lower value 0.96 | S. cerevisiae deletion strains, locus YPR119W, strain clb2, stronger effect = lower value 1.01 | S. cerevisiae deletion strains, locus YPR141C, strain kar3, stronger effect = lower value 1.03 | S. cerevisiae deletion strains, locus YPR163C, strain tif3, stronger effect = lower value 1.01 | S. cerevisiae deletion strains, locus YPR167C, strain met16, stronger effect = lower value 1.02 | S. cerevisiae deletion strains, strain wtn01, stronger effect = lower value 1.04 | S. cerevisiae strains, strain wild type, stronger effect = lower value 1.01

Source: PubChem BioAssay AID1159580 (chemical genetic matrix, 2015)
